Experimental data published in PubChem BioAssay AID2314 (National Center for Advancing Translational Sciences (NCATS), 2010).
Among all 300,000 compounds or so, about 37,000 (12%) were called active. Rule as the data show it: active = max response mostly above about 13% (no sharp cut-off); inactive = mostly below about 14%. Many of the other results were omitted from the sample, so actives are more common in it than they were.

Assay: Cycloheximide Counterscreen for Small Molecule Inhibitors of Shiga Toxin; also: read at 38.3 µM for the half of the compounds with a filed dose; 0% is about no effect
Settings: cell reporter, cycloheximide protein synthesis inhibition counterscreen; stronger effect = higher value

SMILES | max response
Cc1cccc(NC(=S)NCCN(C2CCCCC2)C2CCCC2)c1 | -7.35% (inactive)
Cc1ccc2cccc(S(=O)(=O)N3CCN(c4ccccc4F)CC3)c2n1 | -1.96% (inactive)
Cc1ccc2c(c1)C(c1ccccc1)N(C(=O)c1ccc(F)cc1)CC(=O)N2 (configuration not stated) | -3.35% (inactive)
CCS(=O)(=O)Nc1ccc(C(=O)NCCSc2ccccc2)cc1 | 30% (active)
O=C(c1noc2c1CCCC2)N1CCc2ccccc2C1 | 40.9% (active)
Cc1cc(/C=C2/C(=N)N3C(=NC2=O)SN=C3S(C)(=O)=O)c(C)n1-c1ccccc1 | 28.8% (active)
O=C(NN1C(=O)C2C3C=CC(C4CC34)C2C1=O)c1ccc(Cl)cc1 (configuration not stated) | 3.35% (inactive)
COc1ccc(-c2nc3cnccn3c2NC(C)(C)CC(C)(C)C)cc1O | -1.64% (inactive)
CC/C(=N\NC(=O)c1ccccc1O)c1c(O)n(Cc2ccccc2)c(=O)[nH]c1=O | 23% (active)
CCN1CCN(C(=O)Cn2nc(C)n3c(cc4c(OC)cccc43)c2=O)CC1 | 1.35% (inactive)
COc1ccc(C(=O)Nc2ccc(-n3nncc3C(C)(C)C)cc2)cc1 | 48% (active)
CN(C)c1ccc(NC(=O)CN2C3CCCC2CC(NC(=O)c2ccccc2)C3)cc1 (configuration not stated) | -6.36% (inactive)
Cc1nn2c(=O)cc(COC(=O)c3ccc(NC(=O)C(C)(C)C)cc3)nc2s1 | -6.18% (inactive)
CC(=O)Cn1cnc2c(cnn2-c2ccccc2)c1=O | 20.7% (active)
COc1ccc(NC(=O)C(=O)NCC(=O)Nc2cccc(C(F)(F)F)c2)cc1 | -1.93% (inactive)
O=S(=O)(NC1CCCCC1N1CCN(c2ccccc2F)CC1)c1ccccc1 (configuration not stated) | 7.38% (inactive)
Cc1cc(C(=O)COc2ccccc2[N+](=O)[O-])c(C)n1-c1cccc(S(=O)(=O)N2CCOCC2)c1 | 0.979% (inactive)
O=C(c1ccc(F)cc1)n1cc(C(=S)N2CCOCC2)c2ccccc21 | 7.24% (inactive)
COc1ccc(CCNC(=O)C(=O)Nc2ccc3nc4n(c(=O)c3c2)CCCCC4)cc1OC | -0.998% (inactive)
CNC(=O)c1[nH]cnc1C(=O)N[C@@H](CC(C)C)C(=O)OCc1ccccc1 | 0.929% (inactive)
Cc1ccc(C(=O)Nc2nnc(-c3cccs3)s2)cc1C | 13.9% (inactive)
Nc1nonc1-n1nnc(C(=O)N/N=C/c2ccc(Cl)cc2)c1-c1ccc2c(c1)OCO2 | -1.92% (inactive)
C/C(=C\C(=O)c1ccccc1)Nc1cccc(O)c1 | 29.3% (active)
CCCc1cc(-c2nc(-c3ccc(C)cc3)cs2)ccn1 | 39.7% (active)
COc1ccc(C2CC(c3cccs3)=NN2c2ccc(F)cc2)cc1OC (configuration not stated) | 15.3% (inactive)
O=C(Nc1nnc(Cc2ccccc2)s1)c1cnccn1 | 9.38% (inactive)

SMILES | max response
COc1cc(CC(=O)N/N=C/c2ccccc2)c([N+](=O)[O-])cc1OC | 16.2% (inactive)
COC(=O)/C=C/C(=O)NCc1ccco1 | -1.68% (inactive)
COc1ccc(Cn2c(-c3ccc(Cl)cc3)c[n+]3ccccc23)cc1 | 50.5% (active)
CC(C)c1ccc2oc(=O)cc(CN3CCN(Cc4ccccc4)CC3)c2c1 | -1.81% (inactive)
COc1ccc(C(C)NC(=S)NC2CCCCC2)cc1OC (configuration not stated) | -2.46% (inactive)
COc1ccc(-n2nnc3c(=O)n(CC(=O)OCc4ccccc4)cnc32)cc1 | 0.544% (inactive)
Cn1c(SCC(=O)c2ccc(F)cc2)nnc1-c1ccccn1 | 6.35% (inactive)
COc1ccccc1NC(=S)N1CCN(C(c2ccccc2)c2ccccc2)CC1 | -1.77% (inactive)
CCOC(=O)c1c(-c2ccccc2)oc2ccc(OCC(=O)NN)cc12 | -3.08% (inactive)
NC(=O)CCN1CCN(S(=O)(=O)/C=C/c2ccccc2)CC1 | -9.41% (inactive)
O=C(COC(=O)/C=C/c1cn(-c2ccccc2)nc1-c1cccnc1)Nc1ccc(Cl)cc1Cl | 3.3% (inactive)
CSc1ccc(S(=O)(=O)N2CCC(C(=O)NCCc3ccccc3)CC2)cc1 | 0.47% (inactive)
COc1cc(C(C(=O)NC2CCCC2)N(Cc2ccccc2)C(=O)c2snc(C(N)=O)c2N)ccc1O (configuration not stated) | -3.72% (inactive)
Cc1ccc(CNC(=O)Cn2cnc(S(=O)(=O)N3CCCCC3)c2)o1 | 6.21% (inactive)
COC(=O)[C@@H]1CCCN1C(=O)c1cc(COc2cccc3cccnc23)on1 | -3.11% (inactive)
CCN(CC)CCCNC(=O)CCn1nc(-c2ccc(Cl)cc2)ccc1=O | -2.58% (inactive)
COc1ccc(CC(=O)Nc2sc(Cc3ccccc3)c(C)c2C(N)=O)cc1 | -4.58% (inactive)
CC(C)=C(NC(=O)c1ccco1)C(=O)NCCc1nc2ccccc2[nH]1 | -2.53% (inactive)
Cc1nc(Nc2ccc3c(c2)OCCO3)c2nnn(Cc3ccccc3Cl)c2n1 | 83.5% (active)
COc1cc2ccccc2cc1C(=O)Nc1ccc(N2CCOCC2)cc1 | 8.83% (inactive)
COC(=O)c1ccc(NC(=O)Nc2ccc(C)cc2)cc1 | 25.1% (active)
O=c1[nH]c(-c2cccs2)nc2ccccc12 | 20% (inactive)
O=C(Nc1ccccc1)C1CCN(C(=O)c2ccc(Br)cc2)CC1 | 11.6% (inactive)
Cc1nc2ccc(NC(=O)N3CCC(c4ccccc4)C3)cc2nc1C (configuration not stated) | -1.48% (inactive)
CC(=O)c1ccc(NC(=O)c2ccc3c(Cl)c4c(nc3c2)CCCC4)cc1 | -0.107% (inactive)
CCC(C)c1ccc(NC(=S)NCc2ccccn2)cc1 (configuration not stated) | 17.3% (active)

SMILES | max response
O=C(NCCOc1ccccc1)c1ccccc1 | 68.1% (active)
Cc1nc(N2CCN(c3ccccn3)CC2)c2c(C)c(C(=O)Nc3ccc(F)cc3)sc2n1 | 1.78% (inactive)
O=C(CSCc1ccc([N+](=O)[O-])cc1)Nc1cccc(C(=O)Nc2ccccc2C(=O)O)c1 | -3.69% (inactive)
O=C(NCc1cccc(CNC(=O)Nc2cccc(O)c2)c1)Nc1cccc(O)c1 | -1.08% (inactive)
O=C(Oc1cccc(C(=S)N2CCOCC2)c1)c1cccc(Cl)c1 | -0.347% (inactive)
O=C(CSc1nnc(-c2ccccc2O)o1)NC1CCCCC1 | -5.38% (inactive)
O=c1c2ccccc2c(-c2ccc(Br)cc2)nn1Cc1ccccc1 | -1.69% (inactive)
COc1ccc(N(CC(=O)NC2CCCCC2)C(=O)CNC(=O)c2ccco2)c(OC)c1 | 1.11% (inactive)
O=C(NCC(=O)N1CCN(c2ccccc2O)CC1)c1ccc2ccccc2c1 | 1.36% (inactive)
CC(C)CN(C(=O)c1cccc(S(=O)(=O)N2CCCCC2)c1)C1CCS(=O)(=O)C1 (configuration not stated) | -3.21% (inactive)
O=C(c1cc(-c2ccc(Cl)cc2)on1)N1CCN(c2ccccc2)CC1 | 30.2% (active)
O=C(/C=C/c1ccccc1[N+](=O)[O-])OC1CCCCC1=O (configuration not stated) | -0.626% (inactive)
O=C(CNC(=O)c1cccs1)N/N=C/c1cccc(Br)c1 | -3.86% (inactive)
O=C(Nc1ccc(S(=O)(=O)N2CCCCC2)cc1)c1cnccn1 | -3.02% (inactive)
CCc1nnc(NC(=O)CCN(c2ccc(C)cc2)S(=O)(=O)c2ccccc2)s1 | -1.73% (inactive)
O=C(N/N=C/c1cccc(OCc2ccccc2)c1)c1ccc(Br)o1 | 47.1% (active)
CCCc1cc(C(=O)Nc2ccc(C(=O)OC)cc2)cs1 | 18.2% (active)
COc1cccc(-c2cc(C(=O)N/N=C/c3ccc(OC)c(COC(C)=O)c3)c3ccccc3n2)c1 | 2.97% (inactive)
CCCc1cc(=O)oc2c(C)c(OC(C)C(=O)NCC(O)c3ccccc3)ccc12 (configuration not stated) | -2.74% (inactive)
Cc1cc(C)cc(NC(=O)CSc2ccccc2)c1 | 18.6% (active)
CCC(Oc1ccccc1C)C(=O)Nc1ccc(S(=O)(=O)Nc2cc(C)on2)cc1 (configuration not stated) | -7.98% (inactive)
Cc1nn(-c2ccccn2)c2c1C(c1ccncc1)C1=C(CC(C)(C)CC1=O)N2 (configuration not stated) | -5.72% (inactive)
CC1(C)CC(=O)c2c(n(S(=O)(=O)c3ccccc3)c3ccc(NS(=O)(=O)c4ccccc4)cc23)C1 | -1.24% (inactive)
Cc1c(C(C)(C)O)[nH]c2ccc(C#N)cc12 | 6.81% (inactive)
O=C(O)c1ccc(N/N=C/c2cn(-c3ccccc3)nc2-c2cccs2)cc1 | 14.7% (inactive)
Cc1nc2ccccc2c(=O)n1NC(=O)c1ccc(Cl)c([N+](=O)[O-])c1 | -5.07% (inactive)

SMILES | max response
O=C(Nc1cc(-c2nc3ncccc3o2)ccc1Cl)c1ccco1 | 7.89% (inactive)
COc1ccc(CC(=O)NC(C)CCc2ccccc2)cc1 (configuration not stated) | -0.862% (inactive)
CC(NC(=O)C(=O)NN=C1CCC(C(C)(C)C)CC1)c1ccccc1 (configuration not stated) | 1.38% (inactive)
CC[C@]1(O)CC2CN(CCc3c([nH]c4ccccc34)[C@@](C(=O)OC)(c3cc4c(cc3OC)N(C=O)[C@H]3[C@@](O)(C(=O)OC)[C@H](OC(C)=O)[C@]5(CC)C=CCN6CC[C@]43[C@@H]65)C2)C1 (some centres not stated) | -6.26% (inactive)
CCCCNC(=O)CCn1nc(-c2ccc(Cl)cc2)ccc1=O | -0.835% (inactive)
O=C(O)CSc1nccc2ccccc12 | 2.48% (inactive)
CCC1(C(=O)c2ccccc2)C(c2cccc([N+](=O)[O-])c2)C1(C(=O)OC)C(=O)OC (configuration not stated) | -5.04% (inactive)
COc1ccc(NS(=O)(=O)c2ccc(F)cc2F)cn1 | -4.72% (inactive)
COCC1CCN(C(=O)C2CCC(=O)N(Cc3cccc(C(F)(F)F)c3)C2)CC1 (configuration not stated) | 29.7% (active)
Cc1ccccc1C(=O)N1CCC(C(=O)Oc2ccc(C#N)cc2)CC1 | -2.38% (inactive)
CC[C@H](C)[C@H](NC(=O)[C@@H](N)CCC(=O)O)C(=O)N[C@@H](CC(C)C)C(=O)N[C@@H](CC(=O)O)C(=O)N[C@H](C(=O)N1CCC[C@H]1C(=O)N[C@@H](CO)C(=O)N[C@H](C(=O)O)[C@@H](C)O)C(C)C | 0.56% (inactive)
COc1ccccc1C(=O)N/C(=C/c1ccc2c(c1)OCO2)C(=O)Nc1cccc(C(=O)O)c1 | -2.49% (inactive)
COc1ccc(OC)c(CNC(=O)CCc2nc(-c3cccs3)no2)c1 | -2.6% (inactive)
C=CCCN(C(Cc1ccccc1)C(=O)OC)S(=O)(=O)c1cc(Br)ccc1Br (configuration not stated) | -0.573% (inactive)
O=C(Nc1cccnc1)c1cc2cc(Br)ccc2oc1=O | -1.47% (inactive)
O=C(N/N=C/c1ccccc1O)C1CCCC1 | 28% (active)
Cc1ccc(-c2csc(NC(=O)c3cnccn3)n2)cc1C | 1.6% (inactive)
CC(=O)Oc1ccccc1C1=NN(C(C)=O)C(c2ccccc2)C1 (configuration not stated) | 9.57% (inactive)
O=C(NCCc1ccc(Cl)cc1Cl)c1cc([N+](=O)[O-])c[nH]c1=O | -5.02% (inactive)
Cc1ccc(C(=O)N(CC(=O)NC2CCCC2)c2ccc(F)cc2)s1 | -2.41% (inactive)
CC(=O)NN1C(=O)c2ccccc2NC1c1ccccc1 (configuration not stated) | -3.65% (inactive)
COc1ccc(C(=O)NC(=S)N2CCCCC2c2cccnc2)cc1OC (configuration not stated) | 1.6% (inactive)
COc1ccc(S(=O)(=O)N2CCCC(C(=O)NCCCn3ccnc3)C2)cc1OC (configuration not stated) | -5.51% (inactive)
COc1cccc(NC(=O)N2CCC(NC(=O)C(Cc3cccc(C)c3)NC(C)=O)CC2)c1 (configuration not stated) | -0.694% (inactive)
